Unmarked numbers belong to inactive results. The rule behind the calls is not given here.

For the assay, the system named is Aerobactin synthetase IucA (Klebsiella pneumoniae hvKP1). Nature of the assay: IucA enzyme inhibition, primary screen, biochemical, Spectrum library (AID 1346200).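 Note: 100% = wells without compound and 0% = wells lacking enzyme.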 Conditions: malachite green pyrophosphate, A620, at 8 µM, hits give low values.
`CN1C2CC3C[C@H]1C(O3)C2O` (some centres undefined): the activity remaining is 108%.

As to `CC(Cc1ccc(O)c(O)c1)(NN)C(=O)O` (centres undefined), the activity remaining is 111%.

As to `CC1=CCc2c(cc3oc(C)cc(=O)c3c2O)OC1`, the activity remaining was 120%.

On to `CCN1CCN(C(=O)NC(C(=O)N[C@@H]2C(=O)N3[C@@H]2SC(C)(C)[C@@H]3C(=O)O)c2ccccc2)C(=O)C1=O` (some centres undefined), for which the activity remaining was 104%.

Turning to `CC(=O)O[C@@H]1CC2C(C)(C)C(=O)C3OC3[C@]2(C)C2CC[C@@]3(C)[C@H](c4ccoc4)OC(=O)C4OC43[C@@]21C` (some centres undefined), the activity remaining was 101%.

On to `COc1ccc(-c2cc(=O)c3c(O)c(OC)c(OC)c(OC)c3o2)cc1`, for which the activity remaining was 93%.

Consider `Cc1ncc([N+](=O)[O-])n1CC(C)O` (centres undefined), for which the activity remaining was 112%.

Consider `CC1=C(CCC(=O)O)c2cc3nc(cc4[nH]c(cc5[nH]c(cc1n2)c(C)c5C(C)O)c(C)c4C(C)O)C(C)=C3CCC(=O)O` (centres undefined), for which the activity remaining is 107%.

Consider `C=C1CCC(OC(C)=O)/C(C)=C/C[C@@H]2[C@@H]1CC2(C)C` (some centres undefined), for which the activity remaining is 103%.

On to `C/C=C/c1ccc(OC)cc1`, for which the activity remaining was 98.6%.

Take `NC1=NCCN1CC(=O)O`: the activity remaining was 112%.

In the case of `CCN(CCCc1ccccc1)CCCc1ccccc1`, the activity remaining was 109%.

With `O=C(O)CCCc1ccccc1`, the activity remaining is 111%.

With `Nc1ccc(C(=O)NCC(=O)O)cc1`, the activity remaining was 111%.

On to `Oc1ccc2c(c1)OCC1(O)Cc3cc(O)c(O)cc3C21` (centres undefined), for which the activity remaining was 91.6%.

Consider `CCCCCCCCCCCCCCCC(=O)OC[C@H](NC(=O)C(Cl)Cl)[C@H](O)c1ccc([N+](=O)[O-])cc1`, for which the activity remaining is 95.5%.

For the compound `CC1(C)C=Cc2cc3ccc(=O)oc3cc2O1`, the activity remaining is 119%.

On to `OCc1ccccc1O[C@@H]1O[C@H](CO)[C@@H](O)[C@H](O)[C@H]1O`, for which the activity remaining is 101%.

`Nc1ccn(C2O[C@H](CO)[C@@H](O)[C@@H]2O)c(=O)n1` (some centres undefined): the activity remaining is 93.2%.

For the compound `COc1ccc(-c2cc(=O)c3cc(OC)ccc3o2)cc1`, the activity remaining was 95.7%.

For `CCOc1ccc(NC(C)=O)cc1`, the activity remaining was 97.1%.

With `COc1cc(OC)c2c(=O)c(OC)c(-c3ccc(OC)c(OC)c3)oc2c1`, the activity remaining is 120%.

For the compound `CN(C)C(=N)N=C(N)N`, the activity remaining is 120%.

As to `O=C(O)c1cc(=O)c2c(OCC(O)COc3cccc4oc(C(=O)O)cc(=O)c34)cccc2o1`, the activity remaining is 115%.

For `O=C1O[C@@H](CO)[C@H](O)[C@@H](O)[C@@H]1O`, the activity remaining was 113%.

Regarding `Cc1[nH]ccc2c1[nH]c1cc(=O)ccc12`, the activity remaining is 118%.

With `CCCCCC(=O)Cc1cc(O)cc(O)c1C(=O)Oc1cc(CC(=O)CCCCC)c(C(=O)O)c(OC)c1`, the activity remaining is 106%.

Regarding `O=C(NC(Cc1cc(=O)[nH]c2ccccc12)C(=O)O)c1ccc(Cl)cc1` (centres undefined), the activity remaining was 106%.

With `C[C@@H]1CC2C3C[C@H](F)C4=CC(=O)C=C[C@]4(C)[C@@]3(F)[C@@H](O)C[C@]2(C)[C@@]1(O)C(=O)CO` (some centres undefined), the activity remaining was 113%.

In the case of `COc1cc(-c2coc3cc(OC)c(OC)c(OC)c3c2=O)cc(OC)c1OC`, the activity remaining is 121%.

For the compound `Cn1cc[nH]c1=S`, the activity remaining is 99.8%.

For `CC(C)NCC(O)COc1cccc2ccccc12` (centres undefined), the activity remaining is 105%.

Consider `CC1(C)O[C@H]2CC(=O)OC[C@]23[C@H]2CC[C@@]4(C)[C@H](c5ccoc5)OC(=O)[C@H]5O[C@]54[C@]2(C)C(=O)C[C@@H]13`, for which the activity remaining was 112%.

Take `C=C(C)[C@H]1COc2cc3oc(=O)ccc3cc2O1`: the activity remaining was 118%.

Turning to `COc1ccc2c(c1)[C@@]1(C)CCC(=O)C[C@H]1CC2`, the activity remaining was 101%.

With `C=CC1=C(C(=O)O)N2C(=O)[C@@H](NC(=O)/C(=N\O)c3csc(N)n3)[C@H]2SC1` (stereo in doubt), the activity remaining is 103%.

`O=c1cc(-c2ccccc2)oc2cc(O)c(O)c(O)c12`: the activity remaining was 122%.

Regarding `Cc1cc(C)nc(NS(=O)(=O)c2ccc(N)cc2)n1`, the activity remaining is 111%.

`O=C(O)CCC(=O)Nc1ccc(S(=O)(=O)Nc2nccs2)cc1`: the activity remaining is 116%.

Values taken from PubChem BioAssay.
